The supplement of paper PMC10127200
Counter-ions that a name gives are not always drawn.

What was measured:
Experiment in all cases: Euclidean distance of Cell Painting phenotypic profile (signed KS, 77 features) to DMSO centroid (dimensionless distance); 5 or 10 uM (library dependent); higher = stronger phenotypic change vs DMSO (phenoactivity)
Settings in all cases: 48 h
786-O = tested on: 786-O
Summary of the method: (§1)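 At 10 or 5 uM, as set by the library, and 0.1% DMSO final, compounds were applied for 48 h to five cancer lines and one healthy fibroblast line. Stained cells were imaged confocally at 20X in 9 fields per well, and Harmony extracted 77 features scored as signed Kolmogorov-Smirnov statistics against vehicle wells on the same plate. Profiles underwent plate-position correction, correlation weighting and replicate averaging at the top dose. Phenoactivity is the Euclidean distance from each such profile to the median vehicle profile.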

A549 = tested on: A549
Summary of the method: as §1

DU145 = tested on: DU145
Summary of the method: as §1

FB = tested on: FB
Summary of the method: as §1

HEPG2 = tested on: HEPG2
Summary of the method: as §1

OVCAR4 = tested on: OVCAR4
Summary of the method: as §1

Structure (SMILES)	Euclidean distance (786-O)	Euclidean distance (A549)	Euclidean distance (DU145)	Euclidean distance (FB)	Euclidean distance (HEPG2)	Euclidean distance (OVCAR4)
CCOC(=O)c1c(N)sc2c1CCN(Cc1ccccc1)C2 [Tinoridine hydrochloride]	1.51	0.9	1.2	1.13	0.814	1.31
CCN(CCO)CCCC(C)Nc1ccnc2cc(Cl)ccc12 (stereo not drawn) [Hydroxychloroquine Sulfate]	3.48	3.08	2.6	5.29	2.92	3.58
CN1CCCN=C1/C=C/c1cccs1 [Pyrantel Pamoate]	1.65	0.995	0.771	1.28	0.805	1.2
O=C(Nc1ccc(O)cc1)c1ccccc1O [Osalmid]	1.02	0.634	1.01	1.27	0.744	0.853
Cc1c(Cn2c(C)nc3c(C(=O)O)cc(N4CCOCC4)cc32)cccc1C(F)(F)F	2.39	1.14	1.28	1.21	0.982	1.33
COc1ccc(CN(CCN(C)C)c2ncccn2)cc1 [Thonzylamine]	1.16	1.66	1.32	1.44	0.672	1.89
CC(C)NCC(O)c1ccc(NS(C)(=O)=O)cc1 (stereo not drawn) [Sotalol]	1.21	0.865	0.768	0.911	0.602	1.02
CO/N=C(\C(=O)N[C@@H]1C(=O)N2C(C(=O)O)=C(CSC(=O)c3ccco3)CS[C@H]12)c1csc(N)n1 [Ceftiofur]	0.442	0.362	0.719	0.698	1.81	1.07
CN1C(=O)OC(C)(C)C1=O [Trimethadione]	0.978	1.26	0.732	0.717	0.658	0.721
CC(C)(C)C(O)/C=C/c1ccc2c(c1)OCO2 (stereo not drawn) [Stiripentol]	0.796	0.894	1.07	0.983	0.456	0.801
COc1cc2nccc(Oc3ccc(NC(=O)NC4CC4)c(Cl)c3)c2cc1C(N)=O [lenvatinib Mesylate]	1.2	1.1	1.71	3.39	0.829	2.16
COc1cc2ncnc(Nc3ccc(F)c(Cl)c3)c2cc1OCCCN1CCOCC1 [Gefitinib (ZD1839)]	2.03	2.48	2.47	1.24	1.6	1.64
Cn1cc(-c2ccc3c(c2)ncn3-c2cc(NS(=O)(=O)C3CC3)cc(-c3ccc(F)cc3F)c2)cn1	2.53	1.64	1.26	4.3	1.6	2.75
CC(CN1c2ccccc2Sc2ccccc21)N(C)C (stereo not drawn) [Promethazine HCl]	0.72	0.962	1.47	1.72	0.856	1.1
CN(C)CCOc1ccc(-c2nc(-c3ccncc3)c(-c3ccc4c(c3)CC/C4=N\O)[nH]2)cc1	1.49	1.63	2.08	2.65	4.66	2.22
O=c1[nH]c(=O)n([C@H]2C[C@H](O)[C@@H](CO)O2)cc1C(F)(F)F [Trifluridine]	2.89	3.28	2.74	1.07	3.56	2.85
COc1cc(-c2cc(-c3cccc(O)c3)cnc2N)cc(OC)c1OC	2.06	2.24	1.46	2.23	1.93	1.77
CN1CC2c3ccccc3Oc3ccc(Cl)cc3C2C1 (stereo not drawn) [Asenapine maleate]	1.69	0.991	2.6	1.59	1.28	1.51
Clc1ccc(C(Cn2ccnc2)OCc2c(Cl)cccc2Cl)c(Cl)c1 (stereo not drawn) [Isoconazole nitrate]	1.02	0.91	1.26	0.868	0.714	1.04
CC(C)=CCOc1ccc(/C=C/C(=O)c2ccc(OCC=C(C)C)cc2OCC(=O)O)cc1 [Sofalcone]	1.25	1.09	0.847	1.01	0.922	1.08
CN(C)[C@@H]1C(O)=C(C(N)=O)C(=O)[C@@]2(O)C(O)=C3C(=O)c4c(O)ccc(Cl)c4[C@@](C)(O)[C@H]3C[C@@H]12 [Chlortetracycline HCl]	1.45	0.912	1.04	0.904	0.464	1.05
C[C@H]1C[C@@H]2[C@H]([C@@H](O)C[C@@]3(C)[C@H]2CC[C@]3(O)C(=O)CO)[C@@]2(C)C=CC(=O)C=C12 [Methylprednisolone]	1.37	1.96	1.76	1.79	2.31	2.07
O=C(O)/C=C/c1ccc(Cn2ccnc2)cc1 [Ozagrel HCl]	0.843	0.862	1.12	0.899	1.97	1.61
COCCNCCc1cccc(Nc2ncc3c(n2)-c2ccccc2[C@H](c2ccccc2F)C3)c1 [Derazantinib(ARQ-087)]	6.37	4.25	5.6	3.69	4.56	4

Structure (SMILES)	Euclidean distance (786-O)	Euclidean distance (A549)	Euclidean distance (DU145)	Euclidean distance (FB)	Euclidean distance (HEPG2)	Euclidean distance (OVCAR4)
CN1[C@@H]2CC[C@H]1C[C@@H](OC(c1ccccc1)c1ccccc1)C2 [Benztropine mesylate]	1.38	0.973	1.51	1.56	1.19	1.21
O=c1ccn([C@@H]2O[C@H](COP(=O)(O)OP(=O)(O)OP(=O)(O)OP(=O)(O)OC[C@H]3O[C@@H](n4ccc(=O)[nH]c4=O)[C@H](O)[C@@H]3O)[C@@H](O)[C@H]2O)c(=O)[nH]1 [Diquafosol Tetrasodium]	0.977	0.68	0.599	1.1	0.787	1.2
C[C@@H]1CCO[C@H]2Cn3cc(C(=O)NCc4ccc(F)cc4F)c(=O)c(O)c3C(=O)N12	1.38	1.81	1.15	1	1.37	1.79
OCc1ccc(-c2ccc(-c3ccc(CO)s3)o2)s1	2.79	2.26	1.44	2.66	4.78	5.04
CCOC(=O)CCNc1cc(N2CCc3ccccc3CC2)nc(-c2ccccn2)n1	2	2.58	2.35	2.56	2.41	1.95
CCN(CC)CC(=O)Nc1c(C)cccc1C [Lidocaine hydrochloride]	0.709	0.8	0.919	0.862	0.656	1.35
O=C(O)CCC(=O)OC[C@@H](NC(=O)C(Cl)Cl)[C@H](O)c1ccc([N+](=O)[O-])cc1 [Chloramphenicol sodium succinate]	1.83	1.28	0.814	0.919	0.53	1.07
CC(=O)O[C@@H]1CC[C@@]2(C)[C@@H](CC[C@]3(C)[C@@H]2C(=O)C=C2[C@@H]4[C@@H](C)[C@H](C)CC[C@]4(C)CC[C@]23C)[C@@]1(C)C(=O)O	0.752	0.999	1.02	0.939	0.732	0.773
CCC(=O)Oc1ccc2c(c1)CCC1C2CCC2(C)C(OC(=O)CC)CCC12 (stereo not drawn) [17-Beta-Estradiol-3.17-Dipropionate]	1.55	0.8	1.46	1.21	0.326	0.98
COc1cc(Br)c(Nc2nc(-c3c(C)nc4ncccn34)cs2)c(Br)c1	3.62	2.67	2.18	2.66	4.16	1.63
CC1CNc2c(cccc2S(=O)(=O)N[C@@H](CCCNC(=N)N)C(=O)N2CC[C@@H](C)C[C@@H]2C(=O)O)C1 (stereo partly drawn) [Argatroban]	0.618	0.352	0.62	0.896	0.99	0.903
CCOC(=O)C1=C(COCCN)NC(C)=C(C(=O)OC)[C@@H]1c1ccccc1Cl [Levamlodipine]	0.971	0.702	0.684	1.12	0.978	0.931
CN1CCC(=C2c3ccccc3CC(=O)c3sccc32)CC1 [Ketotifen Fumarate]	0.851	0.639	0.639	1.17	0.589	1.2
C=CC(=O)Nc1ccc2ncnc(Nc3cccc(Br)c3)c2c1	1.72	2.07	1.78	2.78	1.47	2.99
O=C(OC[C@H]1O[C@@H](OC(=O)c2cc(O)c(O)c(OC(=O)c3cc(O)c(O)c(O)c3)c2)[C@H](OC(=O)c2cc(O)c(O)c(OC(=O)c3cc(O)c(O)c(O)c3)c2)[C@@H](OC(=O)c2cc(O)c(O)c(OC(=O)c3cc(O)c(O)c(O)c3)c2)[C@@H]1OC(=O)c1cc(O)c(O)c(OC(=O)c2cc(O)c(O)c(O)c2)c1)c1cc(O)c(O)c(OC(=O)c2cc(O)c(O)c(O)c2)c1 [Tannic acid]	0.956	1.44	1.47	1.45	1.43	1.05
CN(C)CCC(c1ccccc1)c1ccccn1 (stereo not drawn) [Pheniramine Maleate]	0.54	1.02	0.777	0.632	0.694	1.34
O=C(O)P(=O)(O)O [Foscarnet Sodium]	1.83	0.762	1.18	0.986	0.776	1.11
O=C(/C=C/c1cccc(S(=O)(=O)Nc2ccccc2)c1)NO [Belinostat (PXD101)]	1.71	2.39	2.38	1.82	1.99	1.12
CNC(=C[N+](=O)[O-])NCCSCc1csc(CN(C)C)n1 [Nizatidine]	1.68	1.53	2.02	0.759	1.7	1.18
Cc1c(C(N)=O)cc([N+](=O)[O-])cc1[N+](=O)[O-] [Dinitolmide]	0.913	1.4	0.756	0.814	0.831	1.38
O=C(Nc1ccccc1-c1cn2c(CN3CCNCC3)csc2n1)c1cnc2ccccc2n1	6.03	5.64	5.63	5.74	5.23	5.14
Cc1cccc(Nc2nc(-c3ccncc3)cs2)c1	3.35	3.77	4.06	3.02	1.11	1.73
CCc1cc(Nc2nccc(-c3c(-c4ccc(OC)c(C(=O)Nc5c(F)cccc5F)c4)nc4ccccn34)n2)c(OC)cc1N1CCC(N2CCN(S(C)(=O)=O)CC2)CC1	1.24	1.6	1.12	0.954	1.11	1.26
COc1cc2nc(N3CCN(C(=O)C4COc5ccccc5O4)CC3)nc(N)c2cc1OC (stereo not drawn) [Doxazosin]	1.52	1.28	1.55	0.683	0.609	1.18
